# Measurements: PubChem BioAssay (NCI)
# Compounds without any hit were thinned out: in the full panel of roughly 79,000, 15% have a hit. Calls of active or inactive are those of the source. Cut-off read from the data, not from the text of the source: active = growth inhibition above about 70%; inactive = the rest.
# Assay: NCI Yeast Anticancer Drug Screen. Data for the mec2-1 strain (AID 157)
# Details: S. cerevisiae mec2-1 strain, at 50.0 µM, active compounds read high
# Summary of the method: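 Each compound was tested on mec2-1 yeast, a strain altered in DNA damage repair or cell cycle control. Growth inhibition is reported relative to vehicle.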
row,Compound,growth inhibition
1,CCOC(=O)C(CCC#N)(CCC#N)C(=O)OCC,9.8% (inactive)
2,CCOC(=O)/C(C)=C\c1ccc(OC)c(OC)c1,-11.2% (inactive)
3,CCc1ccccc1C(=O)N(CC)CC,18.4% (inactive)
4,ON1CCCC1,-4.15% (inactive)
5,NC(=S)N/N=C/c1ccc(OC(=O)COc2ccc(Cl)cc2)cn1,7.85% (inactive)
6,CC(C)(C)NCCC(O)c1cc(C(F)(F)F)nc2c(C(F)(F)F)cccc12 (centres undefined),-36.1% (inactive)
7,Nc1cc(N)ncn1,-18.9% (inactive)
8,CC1(C)CC(=O)C=C(N)C1,-16.5% (inactive)
9,CCNC(=O)OCCc1c2ccccc2nc2ccccc12,36.5% (inactive)
10,C=CC(C)C(C)(C)O (centres undefined),-43.5% (inactive)
11,Clc1ncnc2nc[nH]c12,-1% (inactive)
12,CC(C)Sc1ncnc2nc[nH]c12,1.1% (inactive)
13,CC(=O)OCC1CCC(COC(C)=O)CC1 (centres undefined),-30.6% (inactive)
14,O=C1C=C[C@H](O)[C@@]2(CO)O[C@@H]12,0.85% (inactive)
15,C/C(=N\O)c1ccccn1,-16.4% (inactive)
16,COc1ccc(C2CCCCC2=O)cc1 (centres undefined),-48.9% (inactive)
17,O=Cc1c(O)c2ccccc2[nH]c1=O,1.35% (inactive)
18,O=C(O)CCCCCNC(=O)OCc1ccccc1,-41.9% (inactive)
19,CCCCOC(=O)c1ccccc1O,-0.8% (inactive)

row,Compound,growth inhibition
1,Cc1cc(C(=O)c2ccccc2)cc(C)c1O,-3.35% (inactive)
2,C#CC(O)c1ccccc1 (centres undefined),-15.3% (inactive)
3,CCOC(=O)c1c(C)[nH]c(C)c1C=O,-0.05% (inactive)
4,Nc1ncnc2c1ncn2C1OC(CO)C2OC21 (centres undefined),-7.85% (inactive)
5,CC(=O)N(C)N=Nc1ccc(C)cc1,-23.6% (inactive)
6,COc1cccc(C(=O)NNC(=O)c2cccc3ccccc23)c1,-59.1% (inactive)
7,COc1cc(C(=O)O)c(O)c(C(C)(C)C)c1,4.25% (inactive)
8,COc1cc2c(c(OC)c1OC)-c1ccc(SC)c(=O)cc1[C@@H](NC1OC(CO)C(O)C(O)C1O)CC2 (some centres undefined),-1.85% (inactive)
9,CC(=O)[C@@]1(O)CC[C@H]2[C@@H]3CC[C@@H]4CC(=O)CC[C@]4(C)[C@H]3[C@@H](O)C[C@@]21C,-1.9% (inactive)
10,O=C1C=C(c2ccccc2)C(O)(c2ccccc2)C1 (centres undefined),6.85% (inactive)
11,COc1nc(Nc2cccc(C(F)(F)F)c2)nc(OC)n1,-8% (inactive)
12,CC(C)NC(=O)OCc1c(COC(=O)NC(C)C)c(-c2ccc(Cl)cc2)n2c1CCC2,-23.7% (inactive)
13,C(=C\c1ccncc1)/c1ccncc1,-7.2% (inactive)
14,NNC(=O)c1ccccc1N,4.35% (inactive)
15,CC12CCC3c4ccc(O)cc4CCC3C1CCC2=O (centres undefined),-11.8% (inactive)
16,NNC(=O)CCCCl,-15.7% (inactive)
17,Cc1cccc(C)c1NC(=S)/N=C\c1c(O)[nH]c(=O)[nH]c1=O,-27.2% (inactive)
18,O=C(CCl)Oc1ccc([N+](=O)[O-])cc1,21.9% (inactive)

# Assay: NCI Yeast Anticancer Drug Screen. Data for the sgs1 mgt1 strain (AID 161);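 note: 0% = growth of cultures given vehicle only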
# Details: S. cerevisiae sgs1 mgt1 strain, at 50.0 µM, active compounds read high
# Summary of the method: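 Read-out: growth inhibition vs vehicle controls. Cells: mutant yeast strain deficient in DNA damage repair.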
row,Compound,growth inhibition
1,CCOC(=O)C(CCC#N)(CCC#N)C(=O)OCC,-2.2% (inactive)
2,CCOC(=O)/C(C)=C\c1ccc(OC)c(OC)c1,25.9% (inactive)
3,CCc1ccccc1C(=O)N(CC)CC,16.6% (inactive)
4,ON1CCCC1,-8.9% (inactive)
5,NC(=S)N/N=C/c1ccc(OC(=O)COc2ccc(Cl)cc2)cn1,31.4% (inactive)
6,CC(C)(C)NCCC(O)c1cc(C(F)(F)F)nc2c(C(F)(F)F)cccc12 (centres undefined),-22.4% (inactive)
7,Nc1cc(N)ncn1,3.6% (inactive)
8,CC1(C)CC(=O)C=C(N)C1,1.05% (inactive)
9,CCNC(=O)OCCc1c2ccccc2nc2ccccc12,42.4% (inactive)
10,C=CC(C)C(C)(C)O (centres undefined),-1% (inactive)
11,Clc1ncnc2nc[nH]c12,15.5% (inactive)
12,CC(C)Sc1ncnc2nc[nH]c12,-3.05% (inactive)
13,CC(=O)OCC1CCC(COC(C)=O)CC1 (centres undefined),-10.4% (inactive)
14,O=C1C=C[C@H](O)[C@@]2(CO)O[C@@H]12,-14.5% (inactive)
15,C/C(=N\O)c1ccccn1,-17.9% (inactive)
16,COc1ccc(C2CCCCC2=O)cc1 (centres undefined),-11.8% (inactive)
17,O=Cc1c(O)c2ccccc2[nH]c1=O,-1.55% (inactive)
18,O=C(O)CCCCCNC(=O)OCc1ccccc1,16.7% (inactive)
19,CCCCOC(=O)c1ccccc1O,-13.8% (inactive)

row,Compound,growth inhibition
1,Cc1cc(C(=O)c2ccccc2)cc(C)c1O,12.8% (inactive)
2,C#CC(O)c1ccccc1 (centres undefined),13.1% (inactive)
3,CCOC(=O)c1c(C)[nH]c(C)c1C=O,3.15% (inactive)
4,Nc1ncnc2c1ncn2C1OC(CO)C2OC21 (centres undefined),2.05% (inactive)
5,CC(=O)N(C)N=Nc1ccc(C)cc1,-13.6% (inactive)
6,COc1cccc(C(=O)NNC(=O)c2cccc3ccccc23)c1,-26.8% (inactive)
7,COc1cc(C(=O)O)c(O)c(C(C)(C)C)c1,17.9% (inactive)
8,COc1cc2c(c(OC)c1OC)-c1ccc(SC)c(=O)cc1[C@@H](NC1OC(CO)C(O)C(O)C1O)CC2 (some centres undefined),5.25% (inactive)
9,CC(=O)[C@@]1(O)CC[C@H]2[C@@H]3CC[C@@H]4CC(=O)CC[C@]4(C)[C@H]3[C@@H](O)C[C@@]21C,-3% (inactive)
10,O=C1C=C(c2ccccc2)C(O)(c2ccccc2)C1 (centres undefined),6.75% (inactive)
11,COc1nc(Nc2cccc(C(F)(F)F)c2)nc(OC)n1,15.4% (inactive)
12,CC(C)NC(=O)OCc1c(COC(=O)NC(C)C)c(-c2ccc(Cl)cc2)n2c1CCC2,-26.1% (inactive)
13,C(=C\c1ccncc1)/c1ccncc1,6.45% (inactive)
14,NNC(=O)c1ccccc1N,27.1% (inactive)
15,CC12CCC3c4ccc(O)cc4CCC3C1CCC2=O (centres undefined),14.7% (inactive)
16,NNC(=O)CCCCl,-11.5% (inactive)
17,Cc1cccc(C)c1NC(=S)/N=C\c1c(O)[nH]c(=O)[nH]c1=O,-32.3% (inactive)
18,O=C(CCl)Oc1ccc([N+](=O)[O-])cc1,23.8% (inactive)
